According to PubChem BioAssay (Tox21):
Results filed as inconclusive are left out. Active and inactive are the calls of the source. The call rests on the fitted dose curve.

Test: qHTS assay to identify small molecule agonists of H2AX - cell viability counter screen (AID 1224847); further: top concentration of the series differs between compounds; nearly all actives have a fitted effect of over 30% in size
Conditions: CHO-K1 viability, CellTiter-Glo luminescence, 3 h; series mostly up to 70.9 µM; activity change, negative = cytotoxicity: at the top concentration
Method in brief: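 Viability of CHO-K1 (wild type) cells after 3 hr compound exposure was measured by CellTiter-Glo luminescence.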
On the % scale 0 is the no-effect control and ±100 the full control effect.

SMILES	activity change, negative = cytotoxicity
CC(C)(C)c1nnc(NS(=O)(=O)c2ccccc2)s1	1.88% (inactive)
c1ccc(CC2=NCCN2)cc1	-5.38% (inactive)
CCCCCCCCCCCCN(CCCCCCCCCCCC)CCCCCCCCCCCC	2.53% [at 154 µM] (inactive)
C=CCS(=O)(=O)O	0.931% [at 154 µM] (inactive)
COCCCOCCCOC	-0.783% [at 154 µM] (inactive)
NS(=O)(=O)c1ccc(C(=O)O)cc1	0.695% (inactive)
COc1c(N2C[C@@H]3CCCN[C@@H]3C2)c(F)cc2c(=O)c(C(=O)O)cn(C3CC3)c12	2.25% (inactive)
COC(=O)c1ccc(C)cc1C1=NC(C)(C(C)C)C(=O)N1 (configuration not stated)	-0.677% [at 154 µM] (inactive)
CS(=O)(=O)O	-1.83% [at 154 µM] (inactive)
CC(=O)c1ccccc1O	-0.111% [at 154 µM] (inactive)
Cc1ccc(C#N)cc1	0.443% [at 154 µM] (inactive)
O=C(O)c1ccccc1OP(=O)(O)O	1.16% (inactive)
O=c1[nH]c(=O)n([C@H]2C[C@H](O)[C@@H](CO)O2)cc1I	-1.48% (inactive)
CCOC(=O)[C@H](CCc1ccccc1)N[C@@H](C)C(=O)N1[C@H](C(=O)O)C[C@@H]2CCC[C@@H]21	-0.192% (inactive)
COc1cc(C(=O)N2CCCCCCC2)cc(OC)c1OC	4.51% (inactive)
O=C(O)CCCc1ccccc1	-1.77% (inactive)
CO/N=C(/C(=O)N[C@@H]1C(=O)N2C(C(=O)OCOC(=O)C(C)(C)C)=C(C)CS[C@H]12)c1csc(N)n1	-2.69% (inactive)
Cc1cc2c(cc1S(N)(=O)=O)S(=O)(=O)CCC2	-1.67% (inactive)
Cc1cc(O)cc2c1O[C@](C)(CCC[C@H](C)CCC[C@H](C)CCCC(C)C)CC2	-4.62% (inactive)
CCOC(=O)c1c(C)n(C)c2ccc(O)cc12	-0.0536% (inactive)
O=C(CCCN1CCN(c2ccccn2)CC1)c1ccc(F)cc1	-7.9% (inactive)
CCS(=O)(=O)c1ccc(OC)c(C(=O)OC)c1	4.87% (inactive)
